HepG2 viability: kills HepG2 cells in TGF-b inhibitor counter-screen | HepG2 CAGA-GFP viability, ATP luminescence, 18 h | Potency, µM (highest dose often 46.1 µM), most hits filed as cytotoxic | 410,000 compounds, 0.76% hits | AID 588856
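CellTiter-Glo luminescence gave cytotoxicity after 18 hours at 37 degrees C. The cells were HepG2 CAGA-GFP in 1% FBS DMEM, stimulated with 500 pg/mL TGF-beta after compound addition. %Activity was normalised to no-cell wells (complete cell-killing) and DMSO (no toxicity), and curves were fitted and classified.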
TDP1 cell CPT: growth inhibition of DT40 Tdp1-/-;hTDP1 cells with camptothecin (screen for TDP1 inhibitors); AID 686979; Potency, µM (top dose mostly 46.2 µM), actives largely listed as inhibitors; 420,000 compounds, 12% hits; chicken DT40 Tdp1-/-;hTDP1 cells + 20 nM CPT, ATP luminescence, 48 h; also: nearly all actives have a fitted effect of over 55% in size
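Cell growth measured by CellTiter-Glo luminescence after a minimum 48 h, 37 C compound exposure with 20 nM CPT in Tdp1-knockout DT40 cells stably expressing hTDP1, seeded 400/well; qHTS titration format.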
TGFb SMAD3 inh: blocks TGF-b signaling | AID 588855 | HepG2 CAGA-GFP TGF-b/SMAD3 reporter, GFP fluorescence, 18 h; TGF-beta stimulated, 500 pg/mL final | 410,000 compounds, 1.2% hits | Potency, µM (top dose mostly 46.1 µM), usual class: inhibitors; also: nearly all actives have a fitted effect of over 65% in size
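Inhibition of TGF-beta-driven CAGA-GFP reporter expression in HEPG2 cells is measured by cellular GFP fluorescence after 18 h stimulation with 500 pg/mL recombinant TGF-beta in 1% FBS medium at 37 degrees C.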
TDP1 cell noCPT: qHTS for Inhibitors of human tyrosyl-DNA phosphodiesterase 1 (TDP1): qHTS in cells in absence of CPT; DT40 Tdp1-/- hTDP1 cells, no CPT, ATP luminescence, 48 h; 420,000 compounds, 15% hits; Potency, µM (doses to about 46.2 µM), most hits filed as inhibitors; also: nearly all actives have a fitted effect of over 55% in size
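DT40 Tdp1-/-;hTDP1 cells, no CPT (DMSO vehicle only), 400 cells/well; compounds pin-transferred; ≥48 hr, 37 °C; CellTiter-Glo 30 min RT dark, luminescence read.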
S-ASM inh: human S-ASM enzyme inhibition; Potency, µM (titrated, usually from 57.5 µM), actives largely listed as inhibitors; AID 504937; P17405; placental ASM, HMU-PC fluorogenic substrate, 60 min; 340,000 compounds, 0.006% hits
Target sequence (P17405 47-631 limits assumed): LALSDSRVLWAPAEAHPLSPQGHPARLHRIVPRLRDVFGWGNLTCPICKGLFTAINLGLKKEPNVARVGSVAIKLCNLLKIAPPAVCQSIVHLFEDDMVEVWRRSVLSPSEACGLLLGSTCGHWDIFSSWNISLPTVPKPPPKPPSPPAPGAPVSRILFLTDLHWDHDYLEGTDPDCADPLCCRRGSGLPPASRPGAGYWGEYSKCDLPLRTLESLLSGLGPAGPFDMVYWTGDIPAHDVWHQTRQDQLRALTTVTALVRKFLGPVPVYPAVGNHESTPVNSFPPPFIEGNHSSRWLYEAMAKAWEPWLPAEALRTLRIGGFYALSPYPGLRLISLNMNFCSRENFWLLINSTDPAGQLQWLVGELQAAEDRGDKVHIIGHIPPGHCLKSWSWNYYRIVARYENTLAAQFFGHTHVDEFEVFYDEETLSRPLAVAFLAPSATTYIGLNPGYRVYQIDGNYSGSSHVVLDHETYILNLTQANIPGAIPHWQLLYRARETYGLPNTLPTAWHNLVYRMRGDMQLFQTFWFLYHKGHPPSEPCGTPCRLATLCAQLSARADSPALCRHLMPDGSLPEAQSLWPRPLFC
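qHTS format. ASM enzyme prepared from human placenta hydrolyses the fluorogenic substrate HMU-PC0 (9 uM final) over 60 min at 37 °C after a 10 min compound preincubation.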
IL-1B inflam inh: inflammasome signaling inhibition, IL-1 beta readout; AID 743279; activity change, % at 57.5 µM; 360,000 compounds, 4.7% hits; THP-1 LPS/ATP IL-1B secretion, AlphaLISA, 16 h; stronger effect = lower value; in the data active = activity change below about -50%; inconclusive = mostly about -30% to -49%
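Secreted IL-1B measured by AlphaLISA bead assay after 16 h compound exposure of THP-1 cells; compounds (final up to 57.5 uM) added 1 h before LPS (250 ng/mL) and ATP (1.25 mM) stimulation; lower signal means less secretion.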
A number is an active result; - = inactive; ? = inconclusive; . = no result shown; [ ] = dose if it differs, or a comment. Shown are actives, neighbours in structure and some others; about 19% of the full set was active somewhere. Unless noted, calls follow the shape of the dose curve; as a rule, active = well fitted curve in the direction sought with a large enough effect; inconclusive = small, poorly fitted or top-dose-only effect, or another doubt; inactive = no such curve, though single readings can be large; an effect the other way counts as inactive or inconclusive.

SMILES | HepG2 viability | TDP1 cell CPT | TGFb SMAD3 inh | TDP1 cell noCPT | S-ASM inh | IL-1B inflam inh
CC(C)CN1C(=O)c2ccc(NC(=O)c3cccs3)cc2C1=O | - | ? | - | 18µM | - | -52
CCCN(CCC)CCCNC(=O)c1cc2c(-c3ccc(OC)c(OC)c3)nn(C)c2s1 | - | 15µM | - | 4.6µM | - | -52
Cn1cncc1C#Cc1c(C=O)[nH]c2ccccc12 | - | 5.8µM | - | 10µM | - | -
O=C(CNC(=O)c1cccc(F)c1)N/N=C/c1cc(Br)ccc1OC(=O)/C=C/c1ccco1 | - | 7.3µM | ? | 3.7µM | - | -
O=C(Nc1cnn(Cc2ccc(Cl)cc2)c1)c1cccs1 | - | 12µM | - | 8.2µM | - | -
NS(=O)(=O)c1ccc(CNC(=O)/C=C/c2cccc(Cl)c2)cc1 | - | - | - | - | - | -
N#Cc1nc(COc2cccc(Cl)c2)oc1NCc1ccco1 | - | 21µM | - | 18µM | - | -
O=C(c1cccc(S(=O)(=O)N2CCc3ccccc32)c1)N1CCN(c2ccccn2)CC1 | - | ? | - | 23.1µM | - | -
S=c1[nH]nc(-c2cccs2)n1/N=C/c1cn(-c2ccccc2)nc1-c1cccs1 | - | - | 18µM | - | - | .
CCOC(=O)N1CCN(C(=O)C2CCC(CNS(=O)(=O)c3ccc(Cl)cc3)CC2)CC1 (stereo not given) | - | ? | - | ? | - | -
COc1ccc(NC(=O)c2nc(C)c(C3(C)CC(c4ccccc4)=NO3)s2)cc1 (stereo not given) | - | 1µM | - | 5.8µM | - | -
CCC(CC)C(=O)N(C)c1c(C)nc2c(OCc3ccccc3C(=O)OC)cccn12 | - | ? | - | 16.4µM | . | -
Cc1nc([N+](=O)[O-])c(Br)n1CC(=O)c1ccc(Br)cc1 | - | 7.3µM | ? | 8.2µM | - | -84
O=C1CC(C(=O)N2CCCC(c3nc(-c4ccncc4)ncc3-c3ccccc3)C2)C2(CCCCC2)O1 (stereo not given) | . | -[9.04 µM] | . | - | . | .
O=C(c1ccccc1)c1coc(-c2ccccc2)c1 | - | ? | - | ? | - | -
CCN(CC)CCNC(=O)CCc1c(C)nc2c(c(C)nn2-c2ccc(C)cc2)c1C | - | 20.6µM | ? | 13µM | - | -
O=S(=O)(c1cccc(Cl)c1Cl)N1CCN(C(=S)NCCCN2CCOCC2)CC1 | - | ? | - | 21µM | - | -74
COc1cc(C2c3cc4c(cc3OC(NNC(N)=O)C2C)OCO4)cc(OC)c1OC (stereo not given) | - | 1.3µM | ? | 1.3µM | - | -65.6
CCCN1CCC(=O)N(C(CSc2ccc(Br)cc2)Cc2ccccc2)CC1 (stereo not given) | - | . | - | . | . | .
COc1ccc(NC(=O)C2CCCN(c3nnc(C)c4c(C)n(-c5ccccc5)nc34)C2)cc1Cl (stereo not given) | 18µM | 10µM | 16µM | 16µM | . | .
CC(C)c1ccc(/C=C2\C=Cc3ccccc32)cc1 | - | ? | ? | ? | . | .
CCOC(=O)C(=N/O)/C(C)=N/NC(=O)C(=O)Nc1ccc(Cl)cc1 | - | 4.11µM | ? | 2.06µM | - | -
CCOC(=O)c1c(CN2CCN(c3ccccc3)CC2)oc2ccc(O)cc12 | - | ? | - | ? | - | -
Cn1nc(C(C)(C)C)cc1C(=O)N1CCCCC1c1cc(C(=O)NCc2ccccc2)no1 (stereo not given) | - | 10.3µM | - | 10.3µM | . | -
O=C(Nc1ccc2oc(-c3ccc(Br)cc3)nc2c1)c1cc2ccccc2o1 | - | ? | - | 10µM | . | .
SMILES | HepG2 viability | TDP1 cell CPT | TGFb SMAD3 inh | TDP1 cell noCPT | S-ASM inh | IL-1B inflam inh
O=C(NCc1ccccn1)c1cc(S(=O)(=O)N2CCCCC2)ccc1Cl | - | ? | ? | - | - | -
COc1cccc(C2=NOC(C(=O)NCc3cccnc3)C2)c1 (stereo not given) | - | - | - | ? | - | -
NS(=O)(=O)c1ccc(CCNC(=O)CSc2nc3ccsc3c(=O)n2Cc2ccccn2)cc1 | - | - | - | - | . | -
CSc1cccc(NC(=O)Cn2c3ncccc3c(=O)n2-c2ccc(C)cc2)c1 | - | ? | - | 16.4µM | . | .
COc1ccc(-c2nc3ccccc3o2)cc1NC(=O)c1ccc(-c2ccc(Br)cc2)o1 | - | - | - | - | . | .
CCc1nccn1CCC(=O)N1CCCC(Nc2ccc(F)cc2)C1 (stereo not given) | - | - | - | - | - | -
CN(Cc1ccc(-n2cccn2)cc1)C(=O)c1cnn2c1NC(c1ccco1)CC2C(F)(F)F (stereo not given) | - | 23.1µM | ? | 16.4µM | - | -54.2
COc1cccc(CNC(=O)CCCn2nc(C)c3c(C)n(-c4ccccc4)nc3c2=O)c1 | - | ? | - | - | - | -
COCCNC(=O)CSC1=N/C(=C/c2ccc(Cl)c(Cl)c2)C(=O)N1c1ccccc1F | - | 14.6µM | ? | 20.6µM | - | -99.2
Cc1ncnc2nc[nH]c12 | - | 1.8µM | ? | 1.8µM | . | .
CC(=O)N1CCc2cc(S(=O)(=O)NC(C(=O)NC(C)c3ccccc3)C(C)C)ccc21 (stereo not given) | - | - | - | - | - | -
COc1cccc(CCNc2ncnc3sc(C(=O)N4CCOCC4)c(C)c23)c1 | . | - | . | - | . | .
Cc1ccc(-n2c(SCC(=O)Nc3ccc4c(c3)OCO4)nc3c([nH]c4ccccc43)c2=O)cc1 | - | - | - | ? | . | .
Cc1ccc(OCc2cc(C(=O)NCc3cnn(-c4cccc(F)c4)c3)no2)cn1 | - | ? | - | ? | - | -
CN(CCC#N)c1ccc(/C=C(\C#N)c2ccccn2)cc1 | - | ? | - | ? | - | -63.6
CNCc1ccccc1Sc1ccc(O)c(O)c1 | - | 2.6µM | ? | 4.1µM | - | -125
COCCC(=O)N1CCC(Oc2ccc(C(=O)N(C)CCCC3CCCC3)cc2)CC1 | - | ? | - | ? | - | -
CC(C)Oc1ccc(S(=O)(=O)N2CCOCC2)cc1NC(=O)c1cccc(S(=O)(=O)N2CCCC2)c1 | - | - | - | - | - | -
Cc1ccc(CNC(=O)CCCCCn2c(=O)c3sccc3n(CC(=O)N3CCCCC3C)c2=O)cc1 (stereo not given) | - | ? | - | ? | . | .
Cc1ccc(-c2noc(-c3cccnc3NCc3ccc(Cl)cc3)n2)cc1 | - | - | - | - | . | .
Cc1cccc(COC[C@H](CC(C)C)N2CCN(C(=O)c3ccc(C(C)(C)C)cc3)CCC2=O)c1 | . | ? | . | ? | . | -70
CCCCCCn1c(N2CCN(c3ccccc3)CC2)nc2c1c(=O)[nH]c(=O)n2C | - | 23.1µM | - | ? | - | ?
Cc1noc(C)c1C(=O)N1CCC2(CC1)CN(c1ncccn1)C2 | . | - | . | - | . | .
